Sampled rows, rich in hits. Any-hit rate of the full collection: about 3.1%.
TRb-SRC2 inh – inhibitors of human thyroid hormone receptor beta-SRC2 interaction; P10828; TRbeta-SRC2 peptide binding, fluorescence polarization; receptor liganded with 1 µM T3; Potency, µM (top dose mostly 106 µM), for the others: top-dose activity change, negative = inhibition, usual class: inhibitors; 280,000 tested, 0.065% active; AID 1469;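 also: plate controls were bound peptide for no effect and peptide without receptor for full effect; nearly all actives have a fitted effect of over 50% in size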
Target sequence (P10828 whole entry, looked up): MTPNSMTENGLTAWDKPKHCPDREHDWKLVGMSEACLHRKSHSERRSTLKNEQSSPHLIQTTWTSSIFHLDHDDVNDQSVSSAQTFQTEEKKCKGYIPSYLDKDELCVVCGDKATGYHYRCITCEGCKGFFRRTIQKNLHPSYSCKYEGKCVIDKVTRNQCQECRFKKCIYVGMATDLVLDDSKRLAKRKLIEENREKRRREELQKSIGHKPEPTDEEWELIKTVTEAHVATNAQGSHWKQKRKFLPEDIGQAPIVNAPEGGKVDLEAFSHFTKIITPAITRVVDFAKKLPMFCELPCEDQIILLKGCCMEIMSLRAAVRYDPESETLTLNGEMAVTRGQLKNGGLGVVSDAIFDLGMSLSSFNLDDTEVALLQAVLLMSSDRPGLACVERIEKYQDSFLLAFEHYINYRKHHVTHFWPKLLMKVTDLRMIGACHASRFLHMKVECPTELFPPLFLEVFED
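Fluorescence polarization of 20 nM Texas Red SRC2 peptide (20-aa NR interaction domain) bound to 0.6 uM human TRb ligand-binding domain, with 1 uM T3, after 5 hr at ambient temperature; inhibition seen as decreased polarization.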
TexasRed fluor – Texas Red fluorescence interference in TRb-SRC2 counter-screen; TRb/SRC2 Texas Red total fluorescence interference; Potency, µM (titrated, usually from 106 µM), without a hit: at the highest dose fluorescence change, negative = quenching; 280,000 tested, 0.29% active; active = well fitted curve in either direction with a large enough effect; inconclusive = small, poorly fitted or top-dose-only effect
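Human TRβ ligand-binding domain (0.6 uM) and Texas Red SRC2 peptide (20 nM) in Tris buffer with 1 uM T3 and 5% DMSO were incubated with pinned compound for 5 hr at ambient temperature. Total fluorescence was computed as S + 2P (555/632 nm).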
Tau fluor cs – counter-screen for tau fibril formation inhibitors; Potency, µM (series often up to 57.7 µM), for the others: top-dose activity change, negative = decrease; tau K18 P301L Alexa594 fluorescence, heparin fibrillization; 280,000 tested, 0.93% active; AID 1463; also: nearly all actives have a fitted effect of over 55% in size
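Human K18 P301L tau (15 uM unlabeled plus 0.24 uM Alexa 594-labeled, final) in 100 mM sodium acetate pH 7 was mixed with compound and 20 uM heparin and incubated 6 hr at 37 C.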
Tau FP inhib – blocks human tau fibril formation measured by polarization | 280,000 tested, 0.39% active | P10636 | K18 P301L tau heparin fibrillization, Alexa594 FP, 6 h | Potency, µM (doses to about 57.7 µM), without a hit: top-dose activity, negative = inhibition, actives largely listed as inhibitors | AID 1468; also: nearly all actives have a fitted effect of over 55% in size
Target sequence (P10636 561-689 P618L limits assumed): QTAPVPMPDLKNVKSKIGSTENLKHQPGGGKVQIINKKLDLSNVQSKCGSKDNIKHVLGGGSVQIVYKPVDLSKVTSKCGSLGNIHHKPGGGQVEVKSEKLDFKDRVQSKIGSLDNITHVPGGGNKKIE
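Quantitative HTS format: compounds meet 15 uM recombinant K18 P301L tau and Alexa 594-tau tracer in 100 mM sodium acetate pH 7; 20 uM heparin triggers fibrillization at 37 C over 6 hr; FP gives the signal.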
Tau fibril ThT – blocks human tau fibril formation measured by thioflavin T | Potency, µM (titrated, usually from 57.4 µM), inactives show at the highest dose activity, negative = inhibition, usual class: inhibitors | P10636 | AID 1460 | recombinant tau K18 P301L (four-repeat tau fragment), heparin-induced fibrillization, ThT fluorescence | 270,000 tested, 2.1% active; also: nearly all actives have a fitted effect of over 55% in size
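Heparin-induced fibrillization of the P301L-mutant K18 repeat-domain fragment of human tau was followed by ThT binding in quantitative high-throughput format.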
* hit, by the source's call; ? = inconclusive; · = not tested or not shown; [ ] = dose if it differs, or a comment. Unless noted, calls follow the shape of the dose curve; as a rule, active = well fitted curve in the direction sought with a large enough effect; inconclusive = small, poorly fitted or top-dose-only effect, or another doubt; inactive = no such curve, though single readings can be large; an effect the other way counts as inactive or inconclusive. Unless noted, % is scaled to controls: 0 for no effect and ±100 for the full control effect; potency is read from the fitted curve at half-maximal effect.

SMILES | TRb-SRC2 inh | TexasRed fluor | Tau fluor cs | Tau FP inhib | Tau fibril ThT
CN(C)c1ccc(-c2nc(-c3cc4cc(Cl)ccc4oc3=O)cs2)cc1 | 2% | -2% | -21% | 7% | -10%
CN1/C(=C\C(=O)Nc2ccc(Br)cc2)C(C)(C)c2ccccc21 | -4% | -5% | 7.1µM*[quencher] | 4% | ?
CC[n+]1c(/C=C/N(C)c2ccccc2)oc2ccc(F)cc21 | -3% | 7% | ? | 25µM* | 14µM*
COc1ccccc1[C@H]1C(c2cccc(Cl)c2)=NN(c2ccccc2)[C@@H]1CO | 5% | -1% | 20µM*[quencher] | ? | -17%[81.4 µM]
CC(C)=CCc1c2c(c3occ(-c4ccc(O)c(O)c4)c(=O)c3c1O)C=CC(C)(C)O2 | 5% | 0% | 3.5µM*[quencher] | 25µM* | ?
O=C(Nc1cccc(Cl)c1)Nc1ccccc1-n1ccnc1 | 7% | 2% | -9% | -6% | 0%
O=C(CS(=O)c1ccccc1[N+](=O)[O-])Oc1ccc(Br)cc1 (stereo unspecified) | -4% | -4% | ? | ? | ?
CCCN1C/C(=C/c2ccc3c(c2)OCO3)C(=O)/C(=C/c2ccc3c(c2)OCO3)C1 | -4% | -1% | -22% | ? | 22µM*
CN(C)c1ccc(/C=C/C(=O)c2cc(Cl)ccc2O)cc1 | 20% | 19% | ? | 11% | 4µM*
COc1cc(/C=C2\SC(=N)N(c3ccc(F)cc3)C2=O)ccc1O | -6% | -6% | ? | ? | ?
COc1cccc(C(=O)Nc2ccc3nc(SCC(=O)N4CCc5ccccc54)sc3c2)c1 | 2% | 8% | -18% | ? | ?
COCCNC(=O)/C(C#N)=C/c1ccc(N2CCOCC2)o1 | 0% | 1% | -12% | -1% | ?
CNC(=O)C1CCC(Cn2c(=O)c3sccc3n(CC(=O)NCc3ccc(C)cc3)c2=O)CC1 (stereo unspecified) | 2% | 1% | 3% | 11% | 14%
ICCc1ccccc1 | 1% | -1% | · | · | ·
O=C(COCC(=O)Nc1cccc(C(F)(F)F)c1)Nc1cccc(C(F)(F)F)c1 | -15% | -1% | ? | 11µM* | 5%
O=C(O)COc1ccc(/C=C/c2nc3ccc([N+](=O)[O-])cc3s2)cc1 | 10% | 0% | -24% | -11% | 2µM*
COc1ccc(-c2csc(/C(C#N)=C\c3ccc(O)c([N+](=O)[O-])c3)n2)cc1OC | 1% | -17% | 4.5µM*[quencher] | -5% | 1.3µM*
COCCCNC(=O)c1ccc(-n2c(-c3ccccc3)cc3c2CCCCC3)cc1 | 4% | -23% | ? | 18µM* | -5%
COc1cccc(Nc2nc(-c3cccs3)nc3ccccc23)c1 | -7%[53 µM] | -1%[53 µM] | ? | 25µM* | 10%
COc1cc(Br)cc(C=Nc2cccc(C(F)(F)F)c2)c1O | 2% | -2% | -4% | -1% | 14µM*
CC(Oc1ccccc1)C(=O)Nc1ccccc1O (stereo unspecified) | -7% | 0% | -8% | 7% | -7%
COc1ccc(N=C2S/C(=C\c3ccc(OCC(=O)O)cc3)C(=O)N2CCc2c[nH]c3ccccc23)cc1 | -4% | -5% | 11% | ? | 7%
CCOC(=O)c1cccc(NC(=O)c2ccc3nc(Cc4ccccc4)oc3c2)c1 | 9% | 0% | ? | ? | -8%
CSc1ccc(N=Nc2c(C)[nH]n(C)c2=O)cc1 | -3% | 0% | -8% | -2% | 8.9µM*
Cc1cc(SCC(=O)N/N=C/c2ccc(O)cc2O)c(C)cc1Br | 2% | 4% | 16µM*[quencher] | -7% | ?
SMILES | TRb-SRC2 inh | TexasRed fluor | Tau fluor cs | Tau FP inhib | Tau fibril ThT
CC1(C)C=Cc2c(c3c(c4c(=O)c(-c5ccc(O)cc5)coc24)OC(C)(C)CC3)O1 | 4% | -1% | ? | ? | ?
O=C1OC(c2ccccc2)=N/C1=C\N1CCCCC1 | -17% | -5% | -4% | 5% | 5%
O=C(OCC(=O)c1ccc[nH]1)c1ccccc1 | -6% | -1% | -11% | 1% | -8%
COc1ccc(-c2[nH]ncc2-c2ccc(Cl)cc2)c(O)c1 | -6% | 0% | ? | 6% | -5%
Cn1cc(C(=O)N/N=C/c2ccc(Br)c([N+](=O)[O-])c2)c2ccccc21 | -2% | -2% | 14µM*[quencher] | ? | ·
CC(C)CCN1C(=O)c2ccc(C(=O)Nc3c[nH]c(=O)[nH]c3=O)cc2C1=O | -4% | 1% | -11% | -11% | -5%
CCOc1ccc(-c2nc(SCC(=O)Nc3ccc4c(c3)OCO4)c(-c3ccc(F)cc3)[nH]2)cc1 | 2% | -5% | ? | 2% | ?
CCN1C(=O)/C(=C/C=C2\C=CN(CC)c3ccccc32)SC1=S | 4% | -3% | ? | ? | 2.2µM*
O=C(NCC(c1ccc2c(c1)OCO2)N1CCN(c2ccccc2)CC1)C(=O)Nc1ccccc1 (stereo unspecified) | 7% | -6% | -26% | -1% | -5%
CCC/C(C)=N/NC(=O)c1ccccc1O | 15% | -7% | 5% | 1% | -6%
COC(=O)c1scc(-c2ccc(C)cc2)c1S(=O)(=O)Nc1cc(OC)c(OC)c(OC)c1 | -4% | -1% | -18% | 10% | -11%
CCCCCCCCCCCCCCO | 6%[201 µM] | 0%[201 µM] | · | · | ·
Cc1ccc(C(=O)[C@@H]2[C@H]3C4COC(O4)C(=O)[C@@H]3[C@H]3C=Cc4ccccc4N32)cc1 (stereo partly specified) | -5% | 1% | ? | ? | 22µM*
CCN(c1ccccc1)S(=O)(=O)c1ccc2[nH]cc(C(=O)NC3CCCCC3)c(=O)c2c1 | -9% | -4% | ? | 3.5µM* | ?
Nc1nonc1OCCN1CCN(c2ccc([N+](=O)[O-])c3cccnc23)CC1 | -3% | -4% | ? | -1% | 18µM*
CS(C)=O | -1%[1.3e+05 µM] | 2%[1.3e+05 µM] | · | · | ·
CC1CCN(CCCNC(=O)c2ccc(Cn3c(=S)[nH]c4ccc(Br)cc4c3=O)cc2)CC1 | 1% | -2% | ? | 11% | ?
Cc1ccc2[nH]cc(C(c3ccccc3)c3ccc(C)s3)c2c1 (stereo unspecified) | 0% | -1% | 10µM*[quencher] | -17% | -19%
Oc1c(Br)cc(C=Nc2ccc3nc(-c4ccccc4)[nH]c3c2)c(O)c1Br | 17% | ? | 4.5µM*[quencher] | ? | 4.5µM*
O=C(CCC(=O)Nc1ccccc1)N/N=C/C=C/c1ccccc1 | 1% | -4% | 0% | -1% | -3%
Cc1cc(N2CCC(C)CC2)nc2ccc(NC(=O)Cc3c(F)cccc3Cl)cc12 | 2% | -5% | ? | 4% | ?
CCOC(=O)c1c(NC(=O)/C=C/c2ccc(OCC)c(OC)c2)sc2c1CCC2 | 3% | -2% | -7% | -1% | -4%
COc1cc(/C=C/C(=O)N2CCCC2)cc(OC)c1OC | -5% | -1% | 11% | 1% | -6%
COc1ccc(Nc2c3c(nc4ccc(NC(=O)c5ccc(F)cc5)cc24)CCCC3)cc1OC | -3% | -1% | ? | 8% | 16µM*
